Source: PubChem (National Center for Advancing Translational Sciences (NCATS))
The full list was thinned out, with hits kept by preference.
AmpC inh detg: AmpC beta-lactamase inhibition with detergent present | AID 485294 | Potency, µM (top dose mostly 114 µM), actives largely listed as inhibitors | P00811 | AmpC hydrolysis of nitrocefin, absorbance 480 nm, 0.01% Triton | actives 0.041% (n = 370,000); note: nearly all actives have a fitted effect of over 25% in size
Target sequence (P00811 whole entry, looked up): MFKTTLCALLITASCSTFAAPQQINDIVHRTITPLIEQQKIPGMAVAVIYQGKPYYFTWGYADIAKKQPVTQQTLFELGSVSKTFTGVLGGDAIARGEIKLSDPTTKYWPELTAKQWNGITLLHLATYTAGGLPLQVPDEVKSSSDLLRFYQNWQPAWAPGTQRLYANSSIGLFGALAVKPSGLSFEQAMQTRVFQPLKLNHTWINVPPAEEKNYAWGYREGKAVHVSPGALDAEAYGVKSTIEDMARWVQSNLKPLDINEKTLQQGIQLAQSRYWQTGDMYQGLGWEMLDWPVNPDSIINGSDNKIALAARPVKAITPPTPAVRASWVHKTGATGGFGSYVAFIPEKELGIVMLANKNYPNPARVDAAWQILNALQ
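20 mM phosphate pH 7.0 + 0.01% (detergent screen) or 0.0001% Triton X-100; 5.3 nM AmpC reagent; cpd preinc 15 min RT; nitrocefin (800 uM stock) to start; A480 q20 s × 4 min; Activity was normalised to no-enzyme and no-compound control wells.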
SARS PLpro yeast: blocks SARS-CoV papain-like protease in a yeast assay. S. cerevisiae expressing SARS-CoV PLpro, growth rescue. Potency, µM (doses to about 32.9 µM), actives largely listed as activators. actives 0.19% (n = 330,000); calls by dose curve; note: nearly all actives have a fitted effect of over 55% in size
AmpC inh no detg: AmpC beta-lactamase inhibition without detergent; AmpC nitrocefin hydrolysis, absorbance 480 nm, 0.0001% Triton; Potency, µM (doses to about 57.1 µM), usual class: inhibitors; actives 0.52% (n = 330,000); AID 485341; note: nearly all actives have a fitted effect of over 20% in size
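20 mM phosphate pH 7.0 + 0.01% (detergent screen) or 0.0001% Triton X-100; 5.3 nM AmpC reagent; cpd preinc 15 min RT; nitrocefin (800 uM stock) to start; A480 q20 s × 4 min; Activity was normalised to no-enzyme and no-compound control wells.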
Shiga inhibitor: Shiga toxin inhibition; inhibition, % at 38.7 µM; Vero cells, Shiga toxin protein synthesis inhibition reporter; actives 9.2% (n = 290,000); in the data active = inhibition mostly above about 28%, no sharp cut-off; inactive = mostly below about 43%
AMA1-RON2 inh: AMA1-RON2 (P. falciparum) interaction inhibition; AlphaScreen AMA1-biotinylated RON2 peptide binding; Potency, µM (series often up to 58.2 µM), usual class: inhibitors; actives 0.2% (n = 360,000); note: nearly all actives have a fitted effect of over 45% in size
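AMA1 (3D7) with his tag at 25 nM final met compounds first, then biotinylated RON2 peptide at 25 nM; detection used donor plus acceptor beads, 10 µg/mL apiece, read by AlphaScreen after 30 min at room temperature.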
CHX counter-1: counter-screen for Shiga toxin inhibitors: cycloheximide protein synthesis inhibition; actives 12% (n = 300,000); max response, %; cell reporter, cycloheximide protein synthesis inhibition counterscreen; in the data active = max response mostly above about 13%, no sharp cut-off; inactive = mostly below about 14%; note: read at 38.3 µM for the half of the compounds with a filed dose
CHX counter-2: protein synthesis counter-screen activity for Shiga toxin hits. Cycloheximide counterscreen, protein synthesis reporter, Shiga toxin assay. actives 3% (n = 510). AID 2318. Potency, µM (series often up to 38.3 µM), most hits filed as activators. shares compounds with Shiga inhibitor; calls by dose curve
Hits are given with their value; ! = not confirmed by another sample. Unless noted, calls come from the whole dose curve; as a rule, active = well fitted curve in the direction sought with a large enough effect; inconclusive = small, poorly fitted or top-dose-only effect, or another doubt; inactive = no such curve, though single readings can be large; an effect the other way counts as inactive or inconclusive.

`Cc1c(S(=O)(=O)c2ccccn2)c(N)n(Cc2ccccc2)c1C` gave AmpC inh detg inactive, SARS PLpro yeast inactive, AmpC inh no detg inactive, Shiga inhibitor inactive, AMA1-RON2 inh inactive and CHX counter-1 inactive.
`COc1ccccc1N1CCN(CC(=O)Nc2ccc3c(c2)OCCO3)CC1` gave AmpC inh detg inactive, SARS PLpro yeast inactive, AmpC inh no detg inactive, Shiga inhibitor inactive, AMA1-RON2 inh inconclusive and CHX counter-1 inactive.
Screening COc1ccc(-c2nnc(SCC(=O)NCC3CCCO3)n2C)cc1 (stereo not given) returned AmpC inh detg inactive, SARS PLpro yeast inactive, AmpC inh no detg inactive, Shiga inhibitor inactive, AMA1-RON2 inh inactive and CHX counter-1 inactive.
`O=C(Nc1ccc(O)cc1)/C(=C\C=C\c1ccccc1)NC(=O)c1ccccc1` gave AmpC inh detg inactive, SARS PLpro yeast inactive, AmpC inh no detg inconclusive, Shiga inhibitor 30.4, AMA1-RON2 inh inactive, CHX counter-1 inactive and CHX counter-2 inactive.
COc1ccc(CNC(=O)CN(C(=O)c2csnn2)c2ccc3c(c2)OCCO3)cc1 was read as AmpC inh detg inactive, SARS PLpro yeast inactive, AmpC inh no detg inactive, Shiga inhibitor 42.6, AMA1-RON2 inh inactive, CHX counter-1 inactive and CHX counter-2 inactive.
For COc1ccc(NC(=O)C2=CC(c3ccc(OC)cc3)=NS(=O)(=O)N2C)cc1 the results were AmpC inh detg inactive, SARS PLpro yeast inactive, AmpC inh no detg inactive, Shiga inhibitor inactive, AMA1-RON2 inh inactive and CHX counter-1 inactive.
`COC(=O)c1ccc(C)c(NC(=O)CCSc2ccc(Cl)cc2)c1` gave AmpC inh detg inactive, SARS PLpro yeast inactive, AmpC inh no detg inactive, Shiga inhibitor 100.5, AMA1-RON2 inh inactive, CHX counter-1 inactive and CHX counter-2 inactive.
Screening CCOc1ccc(NC(=O)CCN2CCN(c3ccccc3OC)CC2)cc1 returned AmpC inh detg inconclusive, SARS PLpro yeast inactive, AmpC inh no detg inactive, Shiga inhibitor inactive, AMA1-RON2 inh inactive and CHX counter-1 inactive.
For COc1ccccc1/C=C/C(=O)OCc1nc2ccccc2c(=O)[nH]1 the results were AmpC inh detg inactive, SARS PLpro yeast inactive, AmpC inh no detg inactive, Shiga inhibitor 45.4, AMA1-RON2 inh inactive, CHX counter-1 inactive and CHX counter-2 inactive.
Screening Cc1ccc(OCc2ccc(C(=O)NCC3CCCO3)cc2)cc1 (stereo not given) returned AmpC inh detg inactive, SARS PLpro yeast inactive, AmpC inh no detg inactive, Shiga inhibitor inactive, AMA1-RON2 inh inactive and CHX counter-1 inactive.
For Cc1ccc2c(c1C)NC(C(=O)O)C1CC=CC21 (stereo not given) the results were AmpC inh detg inconclusive, SARS PLpro yeast inactive, AmpC inh no detg inactive, Shiga inhibitor 110.3!, AMA1-RON2 inh 11.9µM, CHX counter-1 inactive and CHX counter-2 inactive.
Screening S=C1NCN(Cc2ccco2)CN1c1ccccc1 returned AmpC inh detg inactive, SARS PLpro yeast inactive, AmpC inh no detg inactive, Shiga inhibitor inactive, AMA1-RON2 inh inactive and CHX counter-1 inactive.
For Cc1cccc2c(=O)c(C(=O)NCc3ccc(F)cc3)c[nH]c12 the results were AmpC inh detg inactive, SARS PLpro yeast inactive, AmpC inh no detg inactive, AMA1-RON2 inh inactive and CHX counter-1 inactive.
For CCOC(=O)N1CCN(C(=O)Nc2ccc3nc(C)c(C)nc3c2)CC1 the results were AmpC inh detg inactive, SARS PLpro yeast inactive, AmpC inh no detg inactive, Shiga inhibitor 136.4, AMA1-RON2 inh inactive, CHX counter-1 inactive and CHX counter-2 inactive.
Screening O=C(O)c1cccc2c1-c1ccc(Cl)cc1C2=O returned AMA1-RON2 inh inactive.
`N#Cc1ccccc1Sc1ccccc1C(=O)Nc1ccc(Br)cc1` gave AmpC inh detg inactive, SARS PLpro yeast inactive, AmpC inh no detg inactive, Shiga inhibitor inactive, AMA1-RON2 inh inactive and CHX counter-1 inactive.
For CCOc1ccc(N(CC(=O)NCc2ccc3c(c2)OCO3)C(=O)c2csnn2)cc1 the results were AmpC inh detg inconclusive, SARS PLpro yeast inactive, AmpC inh no detg inactive, Shiga inhibitor 36.6, AMA1-RON2 inh inactive, CHX counter-1 inactive and CHX counter-2 inactive.
`CCn1c2ccccc2c2cc(NC(=O)c3cccc([N+](=O)[O-])c3)ccc21` gave AmpC inh detg inactive, SARS PLpro yeast inactive, AmpC inh no detg inactive, Shiga inhibitor 60.7, AMA1-RON2 inh inactive, CHX counter-1 inactive and CHX counter-2 inactive.
For CCOC(=O)c1ccc(N/C=C/C(=O)c2ccc(OC)c(OC)c2)cc1 the results were AmpC inh detg inactive, SARS PLpro yeast inactive, AmpC inh no detg inactive, Shiga inhibitor 57.8, AMA1-RON2 inh inactive, CHX counter-1 inactive and CHX counter-2 inactive.
`O=C(CS(=O)(=O)c1ccccc1)Nc1nc(-c2ccccc2)cs1` gave AmpC inh detg inactive, SARS PLpro yeast inactive, AmpC inh no detg inconclusive, Shiga inhibitor inactive, AMA1-RON2 inh inactive and CHX counter-1 inactive.
`Cc1cc(C)nc(SCC(=O)Nc2cc(C)on2)n1` gave AmpC inh detg inactive, SARS PLpro yeast inactive, AmpC inh no detg inactive, Shiga inhibitor 119.1, AMA1-RON2 inh inactive, CHX counter-1 inactive and CHX counter-2 inactive.
`COc1ccccc1CC(=O)NCCN1CCCCC1` gave AmpC inh detg inactive, SARS PLpro yeast inactive, AmpC inh no detg inactive, Shiga inhibitor inactive, AMA1-RON2 inh inactive and CHX counter-1 inactive.
For CCOc1ccc(CN2CCN(Cc3cc4ccccc4o3)CC2CCO)cc1 (stereo not given) the results were AmpC inh detg inactive, SARS PLpro yeast inactive, AmpC inh no detg inactive, AMA1-RON2 inh inactive, CHX counter-1 inactive and CHX counter-2 inactive.
Screening CCOC(=O)N1CCN(C(=O)CCC(=O)c2ccc(OCC)cc2)CC1 returned AmpC inh detg inactive, SARS PLpro yeast inactive, AmpC inh no detg inactive, Shiga inhibitor 41.0, AMA1-RON2 inh inactive, CHX counter-1 inactive and CHX counter-2 inactive.
COc1cccc2c1C(=O)c1c(O)c3c(c(O)c1C2=O)C[C@@](O)(C(=O)CO)C[C@@H]3O[C@H]1C[C@H](N)[C@H](O)[C@H](C)O1 was read as AmpC inh detg inactive, AmpC inh no detg inactive, Shiga inhibitor 37.9, AMA1-RON2 inh inactive, CHX counter-1 10.2 and CHX counter-2 inactive.
Screening COc1ccc2nc3cc(Cl)ccc3c(NCCCN3CCN(CCCNc4c5ccc(Cl)cc5nc5ccc(OC)cc45)CC3)c2c1 returned Shiga inhibitor 34.2, CHX counter-1 inactive and CHX counter-2 inactive.
Screening COc1cccc(C(=O)O/N=C(\N)c2ccccn2)c1OC returned AmpC inh detg inactive, SARS PLpro yeast inactive, AmpC inh no detg inactive, Shiga inhibitor inactive, AMA1-RON2 inh inactive and CHX counter-1 inactive.
`COc1ccccc1NC(=O)Nc1cc(F)ccc1F` gave AmpC inh detg inactive, SARS PLpro yeast inactive, AmpC inh no detg inactive, Shiga inhibitor 131.5, AMA1-RON2 inh inactive, CHX counter-1 inactive and CHX counter-2 inconclusive.
